Active and inactive are the calls of the source. How the source made its calls: active means hit-call score of the fitted dose curve at least 0.9, where 1 is the maximum; inactive means score below 0.9.
Legend:
[1] = ATG_CRE_CIS: Attagene CIS-FACTORIAL HepG2 Assay for human cAMP Responsive Element (CRE) binding protein 3 (AID 2282926); conditions: HepG2 CRE cis-reporter, Attagene multiplexed mRNA; actives raise or lower the signal
Outline: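 Multiplexed transcription-unit reporters transfected into HepG2; 24 h dosing; RT-PCR/capillary electrophoresis fluorescence read-out; bidirectional fit vs DMSO.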

[2] = ATG_CMV_CIS: Attagene CIS-FACTORIAL HepG2 Assay for human CMV (Internal Marker) (AID 2282928); conditions: HepG2 CMV promoter reporter, transcription factor profiling; actives raise or lower the signal;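 further: endpoint acts as a background internal control marker rather than a target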
Outline: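 Cell system: HepG2, transiently transfected multiple reporter units under cis promoters. Exposure: 24 h. Detection: RT-PCR, FAM labeling, HpaI digestion, capillary electrophoresis. Analysis: bidirectional, DMSO baseline.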

[3] = ATG_DR4_LXR_CIS: Attagene CIS-FACTORIAL HepG2 Assay for human Liver X Receptor (LXR), DR4 submotif (AID 2282929); conditions: HepG2 Attagene DR4 cis-reporter, mRNA transcription; actives raise or lower the signal
Outline: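 HepG2 cells transiently transfected with cis-promoter-driven multiplexed reporter units (DR4 element) were dosed for 24 h. Reporter mRNA was quantified by RT-PCR, fluorescent primer extension, HpaI digestion and capillary electrophoresis; bidirectional fitting versus DMSO baseline.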

[4] = target: Aryl hydrocarbon receptor (Homo sapiens) (UniProt P35869); test: ATG_Ahr_CIS: Attagene CIS-FACTORIAL HepG2 Assay for human Aryl Hydrocarbon Receptor (Ahr) (AID 2282930); conditions: HepG2 AhR cis-factorial reporter transcription; actives raise or lower the signal
Chain of Aryl hydrocarbon receptor (Homo sapiens) (P35869 whole entry, looked up): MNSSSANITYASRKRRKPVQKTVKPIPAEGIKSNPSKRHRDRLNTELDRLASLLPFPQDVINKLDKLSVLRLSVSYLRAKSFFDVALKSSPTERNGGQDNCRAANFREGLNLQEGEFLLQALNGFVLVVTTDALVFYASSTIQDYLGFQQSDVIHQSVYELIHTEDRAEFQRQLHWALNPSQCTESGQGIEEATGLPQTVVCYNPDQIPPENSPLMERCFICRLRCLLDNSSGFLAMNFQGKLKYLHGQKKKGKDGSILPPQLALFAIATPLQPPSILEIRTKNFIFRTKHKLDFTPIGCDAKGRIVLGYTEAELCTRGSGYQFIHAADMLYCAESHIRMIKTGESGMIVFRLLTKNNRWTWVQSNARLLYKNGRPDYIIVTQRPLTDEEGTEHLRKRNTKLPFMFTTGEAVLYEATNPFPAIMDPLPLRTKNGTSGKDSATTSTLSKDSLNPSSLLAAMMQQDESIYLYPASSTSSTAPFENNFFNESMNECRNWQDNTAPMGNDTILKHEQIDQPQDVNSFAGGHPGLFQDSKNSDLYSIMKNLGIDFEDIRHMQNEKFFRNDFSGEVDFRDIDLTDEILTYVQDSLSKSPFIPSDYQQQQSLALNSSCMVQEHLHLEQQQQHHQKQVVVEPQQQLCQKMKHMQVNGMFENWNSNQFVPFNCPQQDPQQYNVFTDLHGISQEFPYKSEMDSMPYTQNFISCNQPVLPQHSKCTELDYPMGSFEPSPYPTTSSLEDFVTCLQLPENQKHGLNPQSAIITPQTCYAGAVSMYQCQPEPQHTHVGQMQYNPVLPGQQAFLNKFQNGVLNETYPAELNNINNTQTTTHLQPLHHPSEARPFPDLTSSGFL
Outline: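 Endogenous factor activity is tracked through cis-promoter reporter units transfected into HepG2 cells. Transcript levels at 24 h are read by fluorescent RT-PCR and capillary electrophoresis, with activity in either direction scored relative to DMSO.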

[5] = ATG_AP_1_CIS: Attagene CIS-FACTORIAL HepG2 Assay for human Activator Protein 1 (AP-1) (AID 2282931); conditions: HepG2 Attagene cis-factorial AP-1 reporter mRNA; actives raise or lower the signal
Outline: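 HepG2 cells transiently transfected with cis-element-driven multiplex reporter units; 24 h compound exposure. Reporter mRNA quantified by RT-PCR, FAM-labelled fragments resolved by capillary electrophoresis; bidirectional fit versus DMSO baseline.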

[6] = ATG_AP_2_CIS: Attagene CIS-FACTORIAL HepG2 Assay for human Activator Protein 2 (AP-2) (AID 2282932); conditions: HepG2 AP-2 cis-reporter, Attagene transcription factor profiling; actives raise or lower the signal
Outline: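 HepG2 cells transiently transfected with cis-element reporter units and exposed for 24 h. Reporter mRNA measured by RT-PCR, FAM labelling, HpaI digestion and capillary electrophoresis. Changes in either direction fitted relative to DMSO.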

[7] = target: Retinoic acid receptor alpha (Homo sapiens) (UniProt P10276); test: ATG_DR5_RAR_CIS: Attagene CIS-FACTORIAL HepG2 Assay for human Retinoic Acid Receptor Alpha (RARE), DR5 submotif (AID 2282934); conditions: HepG2 Attagene cis-factorial RARE DR5 reporter, mRNA; actives raise or lower the signal;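 on AC50: reporter responds to endogenous RAR alpha beta and gamma in HepG2 not RARA alone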
Chain of Retinoic acid receptor alpha (Homo sapiens) (P10276 whole entry, looked up): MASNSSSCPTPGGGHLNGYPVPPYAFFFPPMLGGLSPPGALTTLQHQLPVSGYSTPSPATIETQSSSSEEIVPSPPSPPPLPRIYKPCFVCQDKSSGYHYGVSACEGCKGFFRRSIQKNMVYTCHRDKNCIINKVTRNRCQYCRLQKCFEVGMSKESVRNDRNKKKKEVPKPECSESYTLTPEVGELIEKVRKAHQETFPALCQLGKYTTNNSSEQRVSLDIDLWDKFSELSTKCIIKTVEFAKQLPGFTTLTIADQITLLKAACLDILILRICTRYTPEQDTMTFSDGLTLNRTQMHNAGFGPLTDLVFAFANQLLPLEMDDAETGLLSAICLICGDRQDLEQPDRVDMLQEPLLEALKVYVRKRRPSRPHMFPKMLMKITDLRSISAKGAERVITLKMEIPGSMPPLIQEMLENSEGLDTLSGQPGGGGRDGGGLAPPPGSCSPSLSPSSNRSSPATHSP
Outline: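 After 24 h of chemical exposure, transiently transfected HepG2 cells were lysed for total RNA; the DR5-regulated reporter transcript was quantified via RT-PCR and capillary electrophoresis, with activity fitted bidirectionally against DMSO.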

[8] = target: Transcription factor E2F1 (Homo sapiens) (UniProt Q01094); test: ATG_E2F_CIS: Attagene CIS-FACTORIAL HepG2 Assay for human E2F Transcription Factor 1 (AID 2282935); conditions: HepG2 Attagene cis-reporter, E2F reporter RNA transcripts; actives raise or lower the signal
Chain of Transcription factor E2F1 (Homo sapiens) (Q01094 whole entry, looked up): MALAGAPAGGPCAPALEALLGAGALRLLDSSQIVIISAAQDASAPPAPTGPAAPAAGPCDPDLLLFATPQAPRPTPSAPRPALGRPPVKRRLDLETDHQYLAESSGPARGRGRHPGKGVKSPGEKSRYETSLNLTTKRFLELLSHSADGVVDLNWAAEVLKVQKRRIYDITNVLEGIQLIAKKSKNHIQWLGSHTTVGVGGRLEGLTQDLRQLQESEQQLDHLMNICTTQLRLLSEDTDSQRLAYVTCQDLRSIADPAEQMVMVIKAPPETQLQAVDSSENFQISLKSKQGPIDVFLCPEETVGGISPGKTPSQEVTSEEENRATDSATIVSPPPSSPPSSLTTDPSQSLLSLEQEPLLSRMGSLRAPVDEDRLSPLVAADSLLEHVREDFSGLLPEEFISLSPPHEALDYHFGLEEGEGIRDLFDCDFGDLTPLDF
Outline: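 Endogenous E2F1 activity read through cis-promoter reporter units transfected into HepG2. After 24 h compound treatment, reporter mRNA measured by RT-PCR, HpaI digestion and capillary electrophoresis. Bidirectional fit versus DMSO.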

[9] = ATG_E_Box_CIS: Attagene CIS-FACTORIAL HepG2 Assay for human Enhancer Box (E-box) (AID 2282936); conditions: HepG2 E-box cis-reporter transcription, actives raise or lower the signal
Outline: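 HepG2 cells transiently transfected with multiplexed cis-element reporter units, dosed 24 h; reporter mRNA quantified by RT-PCR, 6-FAM labelling, HpaI digestion and capillary electrophoresis. E-box (USF1) signal fitted bidirectionally vs DMSO.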

[10] = ATG_M_61_CIS: Attagene CIS-FACTORIAL HepG2 Assay for M61 Transcription Factor (Internal Marker) (AID 2282937); conditions: HepG2 Attagene CIS-FACTORIAL M61 internal marker reporter; actives raise or lower the signal
Outline: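 HepG2 cells transiently transfected with cis-element-driven multiple reporter transcription units, dosed for 24 h. Reporter mRNA measured by RT-PCR, 6-FAM primer-extension labelling, HpaI digestion and capillary electrophoresis; bidirectional fit versus DMSO baseline.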

[11] = ATG_EGR_CIS: Attagene CIS-FACTORIAL HepG2 Assay for human Early Growth Response 1 (EGR1) (AID 2282938); conditions: HepG2 Attagene CIS-FACTORIAL EGR reporter mRNA; actives raise or lower the signal
Outline: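 HepG2 cells transiently transfected with cis-promoter-driven multiplexed reporter transcription units; reporter mRNA measured 24 h after compound dosing by RT-PCR, 6-FAM primer extension, HpaI digestion and capillary electrophoresis. Bidirectional fit versus DMSO baseline.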

[12] = ATG_M_19_CIS: Attagene CIS-FACTORIAL HepG2 Assay for M19 Transcription Factor (Internal Marker) (AID 2282939); conditions: HepG2 Attagene CIS-FACTORIAL M19 internal marker reporter; actives raise or lower the signal
Outline: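 HepG2, MRTU transient transfection, 24 h dosing. Total RNA → RT-PCR → 6-FAM primer extension → HpaI digest → CE fluorescence. Bidirectional curve fit, DMSO negative control.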

[13] = ATG_Ets_CIS: Attagene CIS-FACTORIAL HepG2 Assay for human Erythroblast Transformation Specific (ETS) (AID 2282941); conditions: HepG2 ETS cis-reporter transcription, actives raise or lower the signal
Outline: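 After transient cis-reporter transfection, HepG2 cells receive test chemical for 24 h. Reporter mRNA levels, measured by RT-PCR and capillary electrophoresis fluorescence, are analysed bidirectionally relative to the DMSO baseline.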

[14] = target: Hepatocyte nuclear factor 3-beta (Homo sapiens) (UniProt Q9Y261); test: ATG_FoxA2_CIS: Attagene CIS-FACTORIAL HepG2 Assay for human Forkhead box A2 (FOXA2) (AID 2282942); conditions: HepG2 cis-reporter transcription factor activity, 24 h; actives raise or lower the signal
Chain of Hepatocyte nuclear factor 3-beta (Homo sapiens) (Q9Y261 whole entry, looked up): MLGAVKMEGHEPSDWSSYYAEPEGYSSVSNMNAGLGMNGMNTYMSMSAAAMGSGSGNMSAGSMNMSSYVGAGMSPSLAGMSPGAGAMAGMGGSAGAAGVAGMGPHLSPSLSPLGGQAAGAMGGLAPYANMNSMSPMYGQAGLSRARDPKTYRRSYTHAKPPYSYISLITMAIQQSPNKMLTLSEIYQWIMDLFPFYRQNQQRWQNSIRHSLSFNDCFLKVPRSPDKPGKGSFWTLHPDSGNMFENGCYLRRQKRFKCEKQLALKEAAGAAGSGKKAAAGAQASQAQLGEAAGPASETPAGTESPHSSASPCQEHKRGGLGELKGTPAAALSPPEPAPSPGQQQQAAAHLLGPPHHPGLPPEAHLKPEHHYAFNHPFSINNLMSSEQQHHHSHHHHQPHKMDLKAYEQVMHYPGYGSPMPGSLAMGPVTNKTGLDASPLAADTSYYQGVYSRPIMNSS
Outline: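 HepG2 cells transiently transfected with multiple cis-regulated reporter transcription units, dosed for 24 h. Reporter mRNA measured by RT-PCR, 6-FAM labelling, HpaI digestion and capillary electrophoresis; bidirectional fitting against DMSO baseline.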

[15] = ATG_FoxO_CIS: Attagene CIS-FACTORIAL HepG2 Assay for human Forkhead box O (FoxO) (AID 2282943); conditions: HepG2 Attagene cis-reporter, FoxO element, mRNA; actives raise or lower the signal
Outline: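 Transfected HepG2 reporter cells exposed to test chemical for 24 h; reporter RNA measured by reverse transcription, PCR and fluorescent capillary electrophoresis; curves fitted for increases and decreases against DMSO.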

[16] = ATG_GATA_CIS: Attagene CIS-FACTORIAL HepG2 Assay for human GATA Binding Protein (AID 2282944); conditions: HepG2 GATA cis-element reporter, Attagene multiplex mRNA; actives raise or lower the signal
Outline: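 Cells: HepG2, transiently transfected with cis-regulated reporter transcription units. Exposure: 24 h. Detection: RT-PCR plus capillary electrophoresis of FAM-labeled fragments. Analysis: bidirectional, DMSO as baseline.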

[17] = ATG_GLI_CIS: Attagene CIS-FACTORIAL HepG2 Assay for human Zinc Finger Protein GLI1 (AID 2282945); conditions: HepG2, Attagene cis-factorial reporter mRNA, GLI element; actives raise or lower the signal
Outline: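 Transiently transfected HepG2 cells report endogenous transcription factor activity via cis-element-driven reporter units. After 24 h compound exposure, reporter mRNA was measured by RT-PCR with capillary electrophoresis; bidirectional fitting against DMSO baseline.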

[18] = ATG_ERE_CIS: Attagene CIS-FACTORIAL HepG2 Assay for Estrogen Response Element (ERE) (AID 2282940); conditions: HepG2 ERE cis-reporter, Attagene RNA transcript; actives raise or lower the signal
Outline: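 After a 24 h chemical treatment, RNA from reporter-transfected HepG2 cells is reverse-transcribed, PCR-amplified and fluorescently labelled. Fragments separated by capillary electrophoresis give reporter signal; DMSO serves as negative control.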

[19] = ATG_BRE_CIS: Attagene CIS-FACTORIAL HepG2 Assay for human Bone Morphogenetic Protein (BMP) Response Element (BRE) (AID 2282933); conditions: HepG2 BMP response element reporter, Attagene transcription factor profiling; actives raise or lower the signal
Outline: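 Fluorescence-labelled reporter cDNA fragments, separated by capillary electrophoresis, gave the signal for this component of a 52-readout multiplex. HepG2 cells were transfected, exposed to chemicals for 24 h, and compared with DMSO using bidirectional fitting.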

Measured: AC50

CCOCCOCCOCCO
not listed: [18] | [19]
inactive: all other assays above

CC[C@H]1CC[C@H](NCc2cc3c(cc2OC)[C@H]2C[C@H]2C(=O)N3C)[C@H](c2ccccc2)N1
active: [1] 58.6 µM | [6] 55.4 µM | [11] 71.3 µM | [13] 100 µM | [15] 100 µM
not listed: [19]
inactive: all other assays above

CC(O)CN(CCN(CC(C)O)CC(C)O)CC(C)O (stereo not given)
not listed: [18] | [19]
inactive: all other assays above

Cn1c(=O)c2c(ncn2C)n(C)c1=O
not listed: [18] | [19]
inactive: all other assays above

CC(=O)OCCC(C)C
not listed: [18] | [19]
inactive: all other assays above

C1=CCCC=CCCC=CCC1
active: [2] 135 µM | [3] 100 µM | [5] 161 µM | [9] 76.6 µM
not listed: [18]
inactive: all other assays above

CCCCC(CC)COC(=O)CCCCCCCCC(=O)OCC(CC)CCCC (stereo not given)
active: [1] 25.2 µM
not listed: [7] | [19]
inactive: all other assays above

CCCCCCCCCCCCc1ccccc1
not listed: [18]
inactive: all other assays above

COC(=O)CC(=O)OC
not listed: [19]
inactive: all other assays above

Fc1ccccc1[C@@H](F)COC1CCC(Nc2ncnc3[nH]ncc23)CC1 (stereo not given in full)
active: [1] 25.5 µM | [2] 24.4 µM | [19] 24.6 µM | [8] 25.6 µM | [9] 177 µM | [11] 5.72 µM
not listed: [18]
inactive: all other assays above

CN(C)c1ccc(N=NS(=O)(=O)O)cc1
active: [4] 7.46 µM | [5] 43.8 µM
not listed: [18] | [19]
inactive: all other assays above

Cc1ccc(N)cc1O
active: [4] 2.56 µM
not listed: [19]
inactive: all other assays above

Nc1cccc(N)c1
not listed: [18] | [19]
inactive: all other assays above

CC/C(=C\C(=N/O)C(N)=O)C(C)[N+](=O)[O-] (stereo not given)
not listed: [19]
inactive: all other assays above

CC(C)c1cccc(C(C)C)c1N1C(=O)c2ccc(O)cc2C1=O
active: [1] 56 µM | [3] 12.1 µM | [5] 24.1 µM | [7] 5.9 µM | [11] 66.8 µM | [12] 182 µM | [17] 126 µM
not listed: [18] | [19]
inactive: all other assays above

CCCCCCc1ccc(O)cc1O
active: [2] 33.4 µM | [3] 44.4 µM | [11] 52.7 µM
not listed: [18]
inactive: all other assays above
